Reference: the supplement of paper PMC10849652
Targets with a hit are over-represented here; the source holds about 7,900 in all. About 0.6% of all pairs of compound and target were hits.

Assays:
Assay in all cases: log2 fold change, soluble protein after heating vs DMSO (PISA); higher = thermal stabilisation; K562 cells, 10 uM, 30 min; active = over 0.2 and 3.5 SD of the protein, either way, in both replicates (recomputed)
[1] = compound: CS(=O)(=O)c1ccc(-c2cnc(N)c(C(=O)Nc3ccccc3)n2)cc1
Outline: (§1)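 K562 cells at 2×10^6 cells/mL were treated with 10 μM compound for 30 min. Aliquots were heated for 3 min across 48°C-58°C, pooled, and extracted in PBS with 0.5% NP-40 at 4°C; soluble protein was the supernatant after 21,000xg for 90 min. Soluble protein was quantified by TMTpro 16plex LC-MS/MS with channel sums equalised, and reported as log2 fold change in thermal stability against DMSO controls, with values from duplicates.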

[2] = compound: C[C@@H](Oc1cc(-c2cnn(C3CCNCC3)c2)cnc1N)c1c(Cl)ccc(F)c1Cl [crizotinib]
Outline: as §1

[3] = compound: C[C@@H]1COCCN1C2=NC(=NC(=C2)C3(CC3)S(=O)(=O)C)C4=C5C=CNC5=CC=C4
Outline: as §1

[4] = compound: C[C@H](C1=CC=C(C=C1)C(=O)NC2=C3C=CNC3=NC=C2)N
Outline: as §1

[5] = compound: C[C@H](Nc1ncnc2nc[nH]c12)c1cc2cccc(Cl)c2c(=O)n1-c1ccccc1 [duvelisib]
Outline: as §1

[6] = compound: Cc1cc(Nc2cc(CN3CCOCC3)c3nc(C)c(Cc4ccc(Cl)cc4F)n3n2)n[nH]1 [gandotinib]
Outline: as §1

[7] = compound: Cc1cc(Nc2cc(N3CCN(C)CC3)nc(Sc3ccc(NC(=O)C4CC4)cc3)n2)n[nH]1 [tozasertib]
Outline: as §1

[8] = compound: Cc1cc(SCc2sc(-c3ccc(C(F)(F)F)cc3)nc2C)ccc1OCC(=O)O
Outline: as §1

[9] = compound: Cc1ccc(-n2nc(C(C)(C)C)cc2NC(=O)Nc2ccc(OCCN3CCOCC3)c3ccccc23)cc1 [doramapimod]
Outline: as §1

[10] = compound: Cc1ccc(C(=O)N(CCCN)[C@@H](c2nc3cc(Cl)ccc3c(=O)n2Cc2ccccc2)C(C)C)cc1 [ispinesib]
Outline: as §1

Measured: log2 fold change

HDAC1 (UniProt Q13547)
inactive: [1] 0.011 | [2] 0.084 | [3] 0.001 | [4] 0.115 | [5] 0.045 | [6] -0.02 | [7] -0.033 | [8] 0.06 | [9] -0.018 | [10] 0.038

FDXR isoform 7 (UniProt P22570)
inactive: [1] 0.038 | [2] -0.036 | [3] 0.117 | [4] -0.01 | [5] 0.11 | [6] -0.064 | [7] -0.105 | [8] 0.023 | [9] -0.013 | [10] -0.138

FNTB (UniProt P49356)
inactive: [1] 0.104 | [2] 0.054 | [3] -0.035 | [4] -0.137 | [5] 0.085 | [6] 0.169 | [7] -0.012 | [8] -0.043 | [9] -0.012 | [10] 0.109

HOOK3 (UniProt Q86VS8)
inactive: [1] -0.042 | [2] -0.123 | [3] -0.05 | [4] 0.036 | [5] 0.05 | [6] -0.067 | [7] 0.037 | [8] 0.033 | [9] 0.019 | [10] -0.199

GLUL (UniProt P15104)
inactive: [1] -0.07 | [2] 0.008 | [4] 0.062 | [5] 0.035 | [6] -0.014 | [7] -0.014 | [8] -0.047 | [9] -0.126 | [10] 0.005
active: [3] -0.267

GYS1 (UniProt P13807)
Sequence of UniProt P13807 (P13807 whole entry, looked up): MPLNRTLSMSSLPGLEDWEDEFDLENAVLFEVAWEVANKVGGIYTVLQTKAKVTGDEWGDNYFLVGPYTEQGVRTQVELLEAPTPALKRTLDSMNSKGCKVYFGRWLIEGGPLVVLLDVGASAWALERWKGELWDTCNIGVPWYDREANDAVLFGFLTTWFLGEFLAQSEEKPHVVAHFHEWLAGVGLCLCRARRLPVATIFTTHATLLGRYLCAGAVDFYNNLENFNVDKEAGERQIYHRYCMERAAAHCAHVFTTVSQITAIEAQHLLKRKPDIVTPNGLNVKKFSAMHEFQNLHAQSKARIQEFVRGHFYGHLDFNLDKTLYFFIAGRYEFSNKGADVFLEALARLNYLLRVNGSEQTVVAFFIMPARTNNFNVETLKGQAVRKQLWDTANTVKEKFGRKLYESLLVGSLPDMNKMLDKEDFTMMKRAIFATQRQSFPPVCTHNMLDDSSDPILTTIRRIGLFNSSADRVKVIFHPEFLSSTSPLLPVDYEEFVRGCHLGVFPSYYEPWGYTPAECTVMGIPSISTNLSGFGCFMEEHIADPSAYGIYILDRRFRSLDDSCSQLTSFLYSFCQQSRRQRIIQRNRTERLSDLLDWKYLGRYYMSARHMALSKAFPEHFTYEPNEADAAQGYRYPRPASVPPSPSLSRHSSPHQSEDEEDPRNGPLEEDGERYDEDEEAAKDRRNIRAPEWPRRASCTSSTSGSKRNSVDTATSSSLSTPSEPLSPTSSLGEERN
inactive: [1] 0.017 | [2] -0.097 | [3] -0.187 | [4] 0.311 | [5] -0.147 | [6] -0.015 | [7] -0.079 | [8] 0.184 | [9] 0.271 | [10] -0.231

HADHB (UniProt P55084)
Sequence of UniProt P55084 (P55084 whole entry, looked up): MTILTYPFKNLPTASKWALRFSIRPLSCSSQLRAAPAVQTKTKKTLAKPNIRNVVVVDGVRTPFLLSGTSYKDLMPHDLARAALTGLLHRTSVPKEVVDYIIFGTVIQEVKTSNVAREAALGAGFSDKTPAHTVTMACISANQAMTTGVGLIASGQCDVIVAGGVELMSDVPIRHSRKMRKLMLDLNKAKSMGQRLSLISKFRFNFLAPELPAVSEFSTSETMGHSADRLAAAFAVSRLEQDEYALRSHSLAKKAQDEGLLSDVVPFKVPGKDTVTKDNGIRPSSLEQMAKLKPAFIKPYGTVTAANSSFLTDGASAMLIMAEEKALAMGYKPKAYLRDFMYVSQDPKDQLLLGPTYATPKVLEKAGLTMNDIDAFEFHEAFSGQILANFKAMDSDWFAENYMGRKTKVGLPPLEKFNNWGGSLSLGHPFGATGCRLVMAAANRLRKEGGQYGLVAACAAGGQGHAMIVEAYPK
inactive: [1] -0.087 | [2] 0.109 | [3] 0.099 | [4] -0.023 | [5] 0.229 | [6] 0.083 | [7] -0.112 | [8] 0.138 | [9] 0.167 | [10] 0.199

GAPVD1 isoform 6 (UniProt Q14C86)
inactive: [1] -0.012 | [2] -0.145 | [3] 0.017 | [4] 0.075 | [5] -0.058 | [6] -0.081 | [7] 0.061 | [8] 0.147 | [9] 0.038 | [10] -0.133

HMGN1 (UniProt P05114)
Sequence of UniProt P05114 (P05114 whole entry, looked up): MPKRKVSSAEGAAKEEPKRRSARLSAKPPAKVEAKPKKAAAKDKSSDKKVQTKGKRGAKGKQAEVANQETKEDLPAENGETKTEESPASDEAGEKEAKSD
inactive: [1] -0.067 | [2] 0.055 | [3] -0.034 | [4] 0.058 | [5] -0.045 | [6] 0.094 | [7] 0.015 | [8] -0.027 | [9] 0.013 | [10] -0.042

GTF2H3 (UniProt Q13889)
inactive: [1] 0.061 | [2] 0.049 | [3] -0.012 | [4] -0.003 | [5] -0.047 | [6] -0.012 | [7] -0.031 | [8] -0.2 | [9] 0.021 | [10] 0.023

HSPA8 (UniProt P11142)
inactive: [1] 0.003 | [2] 0.039 | [3] -0.048 | [4] -0.009 | [5] -0.026 | [6] 0.014 | [7] 0.01 | [8] -0.003 | [9] -0.008 | [10] 0.028

GNL1 (UniProt P36915)
Sequence of UniProt P36915 (P36915 whole entry, looked up): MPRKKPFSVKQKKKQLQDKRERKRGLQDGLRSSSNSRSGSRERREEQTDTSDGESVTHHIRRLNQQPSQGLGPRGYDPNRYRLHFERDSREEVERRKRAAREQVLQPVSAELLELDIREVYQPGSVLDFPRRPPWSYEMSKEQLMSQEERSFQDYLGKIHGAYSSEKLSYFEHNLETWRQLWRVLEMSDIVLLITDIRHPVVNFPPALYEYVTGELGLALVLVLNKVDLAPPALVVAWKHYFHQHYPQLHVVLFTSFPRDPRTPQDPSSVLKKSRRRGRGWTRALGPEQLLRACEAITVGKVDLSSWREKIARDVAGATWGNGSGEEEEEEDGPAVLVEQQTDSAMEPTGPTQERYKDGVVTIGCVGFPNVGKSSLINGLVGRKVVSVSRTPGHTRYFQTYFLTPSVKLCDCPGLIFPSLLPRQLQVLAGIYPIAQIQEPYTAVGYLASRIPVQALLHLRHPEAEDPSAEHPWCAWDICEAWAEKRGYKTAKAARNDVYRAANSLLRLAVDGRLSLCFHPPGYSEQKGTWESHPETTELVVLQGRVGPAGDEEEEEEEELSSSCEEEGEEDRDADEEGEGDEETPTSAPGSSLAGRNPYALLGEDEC
inactive: [1] 0.051 | [2] -0.014 | [3] 0.162 | [4] -0.011 | [5] 0.013 | [6] 0.028 | [7] -0.014 | [8] 0.052 | [9] -0.019 | [10] 0.087

GLB1 (UniProt P16278)
active: [2] -0.221 | [10] -0.255
inactive: [1] 0.024 | [3] -0.074 | [4] 0.007 | [5] -0.022 | [6] 0 | [7] 0.036 | [8] -0.004 | [9] 0.013

FUT8 (UniProt Q9BYC5)
Sequence of UniProt Q9BYC5 (Q9BYC5 whole entry, looked up): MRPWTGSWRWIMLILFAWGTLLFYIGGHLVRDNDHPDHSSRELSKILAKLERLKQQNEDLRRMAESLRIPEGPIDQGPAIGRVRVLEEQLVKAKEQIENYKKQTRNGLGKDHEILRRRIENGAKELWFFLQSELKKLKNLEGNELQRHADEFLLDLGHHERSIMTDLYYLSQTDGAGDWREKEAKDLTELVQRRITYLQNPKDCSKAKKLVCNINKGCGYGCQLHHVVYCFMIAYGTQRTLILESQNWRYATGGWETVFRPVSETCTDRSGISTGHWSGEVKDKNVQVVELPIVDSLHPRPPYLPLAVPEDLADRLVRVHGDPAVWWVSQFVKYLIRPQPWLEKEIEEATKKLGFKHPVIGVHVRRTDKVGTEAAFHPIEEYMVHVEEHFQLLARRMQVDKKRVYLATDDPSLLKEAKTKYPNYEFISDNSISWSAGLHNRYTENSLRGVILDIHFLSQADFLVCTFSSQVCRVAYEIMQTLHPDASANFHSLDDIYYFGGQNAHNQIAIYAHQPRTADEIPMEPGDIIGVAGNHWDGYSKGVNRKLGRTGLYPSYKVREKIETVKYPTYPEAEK
inactive: [1] 0.018 | [2] -0.235 | [3] 0.077 | [4] -0.011 | [5] -0.007 | [6] 0.034 | [7] -0.14 | [8] 0.178 | [9] -0.017 | [10] -0.148

HBQ1 (UniProt P09105)
inactive: [1] -0.017 | [2] 0.037 | [3] 0.065 | [4] -0.148 | [5] 0.129 | [6] -0.002 | [7] 0.015 | [8] -0.023 | [9] -0.003 | [10] 0.092

GALNT11 (UniProt Q8NCW6)
inactive: [1] 0.039 | [2] 0.04 | [3] 0.112 | [4] 0.018 | [5] 0.039 | [6] 0.045 | [7] 0.027 | [8] -0.061 | [9] 0.045 | [10] -0.163

HHEX (UniProt Q03014)
inactive: [1] -0.014 | [2] -0.027 | [3] -0.104 | [4] 0.49 | [5] -0.072 | [6] -0.042 | [7] -0.019 | [8] 0.021 | [9] 0.05 | [10] -0.128

GABPA (UniProt Q06546)
inactive: [1] 0.059 | [2] -0.028 | [3] 0.126 | [4] 0.012 | [5] 0.089 | [6] -0.029 | [7] 0.025 | [8] 0.068 | [9] -0.018 | [10] -0.099

HAX1 (UniProt O00165)
active: [10] -0.59
inactive: [1] 0.02 | [2] -0.235 | [3] -0.043 | [4] 0.16 | [5] -0.062 | [6] -0.174 | [7] -0.071 | [8] 0.014 | [9] 0.035

FUCA2 (UniProt Q9BTY2)
inactive: [1] 0.021 | [2] -0.002 | [3] 0.017 | [4] -0.05 | [5] 0.007 | [6] 0.041 | [7] -0.008 | [8] 0.014 | [9] 0.058 | [10] -0.001

FLNA (UniProt P21333)
inactive: [1] 0.014 | [2] -0.078 | [3] -0.01 | [4] 0.04 | [5] -0.014 | [6] -0.045 | [7] 0.108 | [8] 0.127 | [9] -0.013 | [10] -0.025

HDAC2 (UniProt Q92769)
Sequence of UniProt Q92769 (Q92769 whole entry, looked up): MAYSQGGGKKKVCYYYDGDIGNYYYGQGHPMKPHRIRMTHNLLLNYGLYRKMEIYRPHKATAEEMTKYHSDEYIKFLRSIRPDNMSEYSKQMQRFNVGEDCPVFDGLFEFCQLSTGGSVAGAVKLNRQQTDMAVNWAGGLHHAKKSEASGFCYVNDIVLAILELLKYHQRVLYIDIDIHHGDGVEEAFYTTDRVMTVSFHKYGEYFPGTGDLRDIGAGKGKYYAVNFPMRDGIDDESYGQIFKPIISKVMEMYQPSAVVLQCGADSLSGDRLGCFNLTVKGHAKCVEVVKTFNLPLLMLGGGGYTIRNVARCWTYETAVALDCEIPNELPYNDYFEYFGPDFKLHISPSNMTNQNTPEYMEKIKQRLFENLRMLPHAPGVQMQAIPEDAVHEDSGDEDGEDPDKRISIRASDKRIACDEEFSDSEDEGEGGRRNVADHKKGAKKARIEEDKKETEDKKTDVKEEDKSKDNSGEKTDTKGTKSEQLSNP
inactive: [1] -0.01 | [2] 0.08 | [3] -0.02 | [4] -0.046 | [5] 0.022 | [6] 0.003 | [7] -0.002 | [8] -0.029 | [9] 0.011 | [10] 0.072

GALK1 isoform 2 (UniProt P51570)
Sequence of UniProt P51570 (P51570 whole entry, looked up): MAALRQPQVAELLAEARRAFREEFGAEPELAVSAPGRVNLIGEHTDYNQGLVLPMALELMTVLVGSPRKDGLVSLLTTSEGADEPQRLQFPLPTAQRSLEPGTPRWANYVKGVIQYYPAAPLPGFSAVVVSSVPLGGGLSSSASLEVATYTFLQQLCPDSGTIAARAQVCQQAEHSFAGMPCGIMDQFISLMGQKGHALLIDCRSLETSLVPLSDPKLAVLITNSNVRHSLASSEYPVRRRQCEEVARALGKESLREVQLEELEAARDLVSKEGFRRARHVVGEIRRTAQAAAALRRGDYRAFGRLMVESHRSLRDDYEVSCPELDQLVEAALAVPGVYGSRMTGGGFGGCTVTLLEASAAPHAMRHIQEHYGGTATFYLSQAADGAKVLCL
inactive: [1] -0.1 | [2] -0.041 | [3] 0.037 | [4] -0.088 | [5] -0.021 | [6] -0.087 | [7] -0.013 | [8] 0.056 | [9] 0.012 | [10] 0.078

HAT1 (UniProt O14929)
inactive: [1] -0.011 | [2] 0.013 | [3] 0.007 | [4] -0.225 | [5] -0.031 | [6] 0.019 | [7] 0.024 | [8] 0.033 | [9] -0.04 | [10] 0.135

HEATR3 (UniProt Q7Z4Q2)
inactive: [1] -0.001 | [2] -0.171 | [3] 0.094 | [4] 0.123 | [5] 0.078 | [6] -0.377 | [7] 0.065 | [8] 0.146 | [9] 0.011 | [10] -0.006

FBXO42 (UniProt Q6P3S6)
active: [2] 0.4
inactive: [1] 0.077 | [3] 0.127 | [4] -0.064 | [5] 0.076 | [6] -0.022 | [7] 0.105 | [8] 0.063 | [9] 0.01 | [10] -0.015

IFRD1 (UniProt O00458)
active: [3] 0.37
inactive: [1] 0.347 | [2] 0.004 | [4] 0.013 | [5] 0.002 | [6] 0.104 | [7] 0.035 | [8] -0.003 | [9] 0 | [10] -0.006

GLS (UniProt O94925)
Sequence of UniProt O94925 (O94925 whole entry, looked up): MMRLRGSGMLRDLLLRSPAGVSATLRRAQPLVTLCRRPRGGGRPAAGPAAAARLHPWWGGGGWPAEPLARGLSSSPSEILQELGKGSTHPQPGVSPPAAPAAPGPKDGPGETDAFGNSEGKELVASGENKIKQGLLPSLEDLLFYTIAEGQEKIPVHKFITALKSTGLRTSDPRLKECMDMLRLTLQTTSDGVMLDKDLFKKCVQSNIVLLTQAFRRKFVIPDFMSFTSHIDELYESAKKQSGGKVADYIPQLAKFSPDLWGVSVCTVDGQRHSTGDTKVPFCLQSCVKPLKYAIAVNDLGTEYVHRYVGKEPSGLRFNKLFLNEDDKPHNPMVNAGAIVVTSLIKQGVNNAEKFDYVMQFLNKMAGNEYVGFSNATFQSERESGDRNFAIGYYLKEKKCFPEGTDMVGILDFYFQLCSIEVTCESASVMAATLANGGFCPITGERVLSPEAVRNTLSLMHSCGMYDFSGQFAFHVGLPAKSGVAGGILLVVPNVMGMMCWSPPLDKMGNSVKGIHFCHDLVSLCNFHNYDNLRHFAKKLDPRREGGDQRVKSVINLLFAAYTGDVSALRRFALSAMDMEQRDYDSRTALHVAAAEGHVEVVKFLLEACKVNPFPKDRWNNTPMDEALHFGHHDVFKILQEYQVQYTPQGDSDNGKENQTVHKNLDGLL
inactive: [1] 0.033 | [2] 0.05 | [3] 0.209 | [4] -0.049 | [5] 0.053 | [6] -0.17 | [7] 0.012 | [8] 0.054 | [9] -0.105 | [10] 0.118

HDAC7 isoform 5 (UniProt Q8WUI4)
Sequence of UniProt Q8WUI4 (Q8WUI4 whole entry, looked up): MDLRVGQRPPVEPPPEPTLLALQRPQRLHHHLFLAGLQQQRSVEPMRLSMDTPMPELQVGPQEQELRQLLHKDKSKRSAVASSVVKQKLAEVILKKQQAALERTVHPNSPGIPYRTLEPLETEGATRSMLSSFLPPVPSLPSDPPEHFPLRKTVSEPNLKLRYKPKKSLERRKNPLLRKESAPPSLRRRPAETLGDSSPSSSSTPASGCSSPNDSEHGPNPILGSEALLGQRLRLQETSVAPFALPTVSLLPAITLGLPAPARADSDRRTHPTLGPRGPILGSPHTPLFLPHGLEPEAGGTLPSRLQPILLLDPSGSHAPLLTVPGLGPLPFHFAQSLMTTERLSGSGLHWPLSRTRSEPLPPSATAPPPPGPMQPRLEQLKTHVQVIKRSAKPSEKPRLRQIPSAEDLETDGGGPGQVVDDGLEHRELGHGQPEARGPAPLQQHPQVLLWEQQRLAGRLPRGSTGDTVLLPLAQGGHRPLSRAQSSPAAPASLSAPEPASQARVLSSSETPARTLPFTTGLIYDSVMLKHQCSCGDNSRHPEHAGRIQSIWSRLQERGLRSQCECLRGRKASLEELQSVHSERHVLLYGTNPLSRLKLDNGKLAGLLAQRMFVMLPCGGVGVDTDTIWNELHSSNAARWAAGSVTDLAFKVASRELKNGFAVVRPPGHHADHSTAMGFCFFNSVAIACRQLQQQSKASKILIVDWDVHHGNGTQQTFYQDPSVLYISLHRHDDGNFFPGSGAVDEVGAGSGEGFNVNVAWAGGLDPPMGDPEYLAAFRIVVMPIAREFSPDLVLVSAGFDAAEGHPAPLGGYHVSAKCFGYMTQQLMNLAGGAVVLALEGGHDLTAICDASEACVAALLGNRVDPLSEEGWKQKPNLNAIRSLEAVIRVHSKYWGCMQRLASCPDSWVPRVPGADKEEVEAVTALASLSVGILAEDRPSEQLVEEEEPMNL
active: [4] -0.281
inactive: [1] -0.027 | [2] -0.013 | [3] 0.016 | [5] 0.008 | [6] 0.011 | [7] -0.03 | [8] 0.028 | [9] -0.018 | [10] 0.185

HPCAL1 (UniProt P37235)
inactive: [1] 0.015 | [2] 0.011 | [3] 0.08 | [4] -0.047 | [5] 0.032 | [6] -0.033 | [7] 0.024 | [8] -0.014 | [9] -0.027 | [10] -0.054
